# Source: PubChem (The Scripps Research Institute Molecular Screening Center)
# This is one part of a sample in which hits are shown more often than they occur.
# GBA activity up: enhancers of human beta-glucosidase activity in Gaucher fibroblasts | L444P Gaucher fibroblasts, 4-MU-glucoside fluorescence, 3 days | activation, % at 10 µM | actives 0.44% (n = 30,000); in the data active = activation above about 65%;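 note: 0% = vehicle wells and 100% = positive control wells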
# Target sequence (P04062 whole entry L483P): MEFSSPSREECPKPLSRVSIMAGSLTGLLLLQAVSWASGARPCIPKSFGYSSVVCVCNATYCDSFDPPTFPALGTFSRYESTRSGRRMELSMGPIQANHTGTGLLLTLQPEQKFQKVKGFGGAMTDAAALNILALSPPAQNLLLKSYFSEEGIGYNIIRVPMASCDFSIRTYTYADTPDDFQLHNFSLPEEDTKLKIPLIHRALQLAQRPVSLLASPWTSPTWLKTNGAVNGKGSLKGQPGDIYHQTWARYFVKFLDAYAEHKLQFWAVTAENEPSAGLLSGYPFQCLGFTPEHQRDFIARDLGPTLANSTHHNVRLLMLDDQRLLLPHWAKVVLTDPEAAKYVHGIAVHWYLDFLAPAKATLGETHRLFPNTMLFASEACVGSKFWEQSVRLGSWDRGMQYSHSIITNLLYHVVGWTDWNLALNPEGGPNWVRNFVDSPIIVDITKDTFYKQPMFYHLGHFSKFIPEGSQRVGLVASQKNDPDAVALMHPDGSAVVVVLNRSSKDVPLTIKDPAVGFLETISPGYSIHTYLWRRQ
# Active calls of the source: *.
SMILES,GBA activity up
CCn1ncc(Br)c1C(=O)Nc1nccs1,7.6
O=C(Oc1ccccc1)c1cc2ccccc2o1,-2.8
OC(COCC1CC=CCC1)Cn1cnc2ccccc21 (stereo not drawn),151.3*
CC(C)CCn1nnnc1C(c1ccccc1)N1CCC(C(N)=O)CC1 (stereo not drawn),87.0*
Cc1cccn2c(=O)c(C=Nc3ccc(Cl)cc3)c(NCCO)nc12,67.6*
CCOC(=O)CSc1nnc(-c2nnc(SCC(=O)OCC)n2CC)n1CC,-12.5
CCCOc1ccc2[nH]cc(C(=O)O)c(=O)c2c1,-33.7
O=C(CCCN1Cc2ccccc2C1)c1ccc(F)cc1,18.6
CCCCOCCCn1c(-c2ccco2)nc2nc3ccccc3nc21,38.0
Cc1ccc(C)c(OCC(=O)Nc2nonc2NC(=O)COc2cc(C)ccc2C)c1,-28.2
CC(C)c1nc(SCc2c(F)cccc2Cl)c2c(=O)n(C)c(=O)n(C)c2n1,-16.1
CCc1nc(SCC(=O)Nc2cccc(C(F)(F)F)c2)c2c(=O)n(C)c(=O)n(C)c2n1,-18.0
CCc1ccc(NC(=O)Cn2c(SC)nc3ccccc32)cc1,82.2*
O=C(Nc1ccccc1N1CCOCC1)c1ccc2ccccc2n1,19.8
CC(OC(=O)c1nsc(Cl)c1Cl)C(=O)NCc1cccs1 (stereo not drawn),79.3*
COCCNC(=O)c1cn(C)c(=O)c2cc(OC)c(OC)cc12,-36.6
Cc1nn(-c2ccccc2)c2c1C(O)n1c(nc3ccccc31)S2 (stereo not drawn),-18.2
Cc1ccc(C)n1-c1ccc(N2CCOCC2)cc1,-3.4
COc1ccc(C2C3=C(CCCC3=O)Nc3nc4ccccc4n32)c(OC)c1OC (stereo not drawn),-15.0
Cc1cccc(NC(=O)CSc2ncnc3c2oc2ccccc23)c1,-9.8
COCc1cc(C)nc(SCC(=O)Nc2ccccc2C)c1C#N,52.1
CC(C)CCn1nnnc1C(c1ccccc1F)N1CCC(C(N)=O)CC1 (stereo not drawn),17.9
CCC(c1nnc(SCc2nc3ccccc3s2)n1Cc1ccccc1)N(C)C (stereo not drawn),-0.1
CCOc1ccccc1NC(=O)c1c(NC(=O)CNCc2ccco2)sc2c1CCC2,-31.8
CCSc1nc2cc(OC)c(OC)cc2c(=O)n1CC,-9.2
SMILES,GBA activity up
CCn1c(SCC(=O)Nc2cc3oc4ccccc4c3cc2OC)nnc1-c1cccs1,-4.7
O=C(c1ccc(F)cc1)N1CCN(Cc2ccccc2Br)CC1,-17.3
N/C(=N/O)c1nc(N2CCCCC2)nc(N2CCCCC2)n1,88.9*
CCOC(=O)N1CCN(C(=O)c2ccc3c(=O)n(Cc4ccccc4)c(=S)[nH]c3c2)CC1,69.2*
O=C(CSc1nnc(-c2ccc(Cl)cc2)o1)N1CCN(c2ccccc2)CC1,-1.5
O=C(N1CCOCC1)N1CCN(c2ccccn2)CC1,14.7
Cn1c(Sc2nc3ccccc3n2C)nc2ccccc21,-19.8
COc1ccc(C(=O)n2nc(-c3ccccc3)nc2N)cc1OC,70.9*
Cc1cc(C)cc(N2CCN(C(=O)N3CCOCC3)CC2)c1,71.6*
CCCCN1C(=O)c2ccc(C(=O)NC3=NCCS3)cc2C1=O,-47.6
N#Cc1cc2c(=O)n3ccccc3nc2n(CCCn2ccnc2)c1=N,-14.4
COc1cccc(CNC(=O)C2CCN(S(=O)(=O)N3CC(C)CC(C)C3)CC2)c1 (stereo not drawn),-14.5
O=C1OCCC1Sc1nc2cc(Cl)ccc2s1 (stereo not drawn),-4.7
CC(=O)N1CCc2cc(Br)cc(S(=O)(=O)NCCN3CCCCC3C)c21 (stereo not drawn),78.4*
COC(=O)n1c(SC)nc2ccccc21,-10.4
CCCC(=O)c1c(NC(C)C)cc(C)oc1=O,-14.7
CCn1cc(S(=O)(=O)CC(=O)N2CCc3ccccc32)c2ccccc21,-20.9
Cc1cc(C)nc(N2CCN(c3nc(C)nc4c3oc3ccccc34)CC2)n1,-7.8
Cc1ccc(-n2c(=O)c(C#N)cc3c(=O)n4ccccc4nc32)cc1,134.0*
CC(C)n1c(SCC(=O)N2CCCc3ccccc32)nc2c1c(=O)n(C)c(=O)n2C,-0.9
Cc1cc(C)nc(N2CCCC(C(=O)NC(C)CCc3ccco3)C2)n1 (stereo not drawn),3.1
CC(=O)c1cccc(NC(=O)C=C(C)C)c1,0.6
Cc1ccc2c(c1)C(C)(C)[C@]1(C)NC(=O)CCN21,-20.4
Cc1ccccc1CS(=O)(=O)Cc1ccc(C(=O)NCCCN2CCOCC2)o1,23.1
O=C(CSc1ncnc2ccccc12)Nc1ccc(N2CCOCC2)cc1,-30.7
SMILES,GBA activity up
CCOc1cc(-c2noc(-c3ccncc3)n2)cc(Br)c1OC,-0.5
O=C(Nc1cccc(S(=O)(=O)c2cccc(NC(=O)C3CC3)c2)c1)C1CC1,-2.1
CCOC(=O)N1CCN(C(=O)c2ccc(Cn3c(=S)[nH]c4cc5c(cc4c3=O)OCO5)cc2)CC1,-13.8
CN(C)c1nc(SCCOC(=O)Nc2ccccc2)nc(N(C)C)n1,13.9
Cc1cc(NS(=O)(=O)c2ccc(NC(=O)CCN3C(=O)c4ccccc4C3=O)cc2)no1,93.0*
CCOc1ccc(-c2noc(-c3ccncc3)n2)cc1OCC,228.2*
c1ccc(-n2cnnc2SCc2nc3ccccc3s2)cc1,-18.9
Cc1cccc(N2CCN(C(=O)COc3cc(=O)n(C)c4ccccc34)CC2C)c1 (stereo not drawn),-35.1
CCn1c(CC(=O)Nc2ccc(C)cc2)nnc1SCC(=O)N1CCN(c2ccccc2)CC1,-3.9
Cc1cc(NC(=O)CSc2nc3ccccc3[nH]2)no1,99.9*
CCOC(=O)c1cncc(NC(=O)c2ccccc2)c1,3.9
COc1cccc(-c2cc(C(F)(F)F)nc(NCc3ccco3)n2)c1,105.7*
c1ccc2c(c1)ncn2CCn1cnc2ccccc21,-21.1
CC1S/C(=C(\C#N)C(N)=O)N(c2ccc(F)cc2)C1=O (stereo not drawn),-37.2
O=C(CN1C(=O)C2(OCCCO2)c2ccccc21)NCc1ccccc1,-4.0
CC(=O)c1ccc2c(c1)Nc1ccccc1S2,70.8*
CCOC(=O)c1nnn(-c2nonc2N)c1CSc1ccccn1,-17.7
CCc1nc(SCC(=O)Nc2ccc3c(c2)OCCO3)c2oc3ccccc3c2n1,-131.4
CCOc1ccccc1-n1c(SCC(=O)N2CCOCC2)nnc1-c1ccccn1,-3.7
O=C1CN(C(=O)CCCc2c[nH]c3ccccc23)c2ccccc2N1,-6.2
Cc1ccc(NC(=O)CN(C)S(=O)(=O)c2cccc3nsnc23)cc1Cl,-38.6
Cc1ccc(CN(Cc2cc3cccc(C)c3[nH]c2=O)C(=O)N(C)C)cc1,-11.7
CCN(CC)C(=O)Cn1nc(-c2ccccc2O)nc1SCC(=O)Nc1ccc(OC)cc1,-5.2
CN(CC(=O)NCCN1CCN(Cc2ccccc2)CC1)S(=O)(=O)c1cccc2nsnc12,16.7
COCc1cc(C)nc(N2CCN(c3ccccc3)CC2)c1C#N,-0.3
SMILES,GBA activity up
Cc1cc(C)nc(-n2nc(C)cc2Nc2ccccc2)n1,1.0
CCCn1c2ccccc2c2nnc(SCC(=O)OCC)nc21,-6.4
CCOC(=O)C(NCc1ccccc1OC)(NC(C)=O)C(F)(F)F (stereo not drawn),-23.3
COc1ccc2cc3cc(C(=O)NCCN4CCN(Cc5ccccc5)CC4)oc3nc2c1,22.1
COc1ccccc1NC(=O)C1=C(C)NC2=C(C(=O)CCC2)C1c1ccc2c(c1)OCO2 (stereo not drawn),-26.9
Cc1cccc(NC(=O)C2CC(O)CN2C(=O)OCc2ccccc2)c1 (stereo not drawn),20.6
COC(=O)c1cn(C(=O)c2cccs2)c2ccccc12,89.3*
